In the supplement of paper PMC7411054:
Structures can show the parent of a compound that is named as a salt.

Experiments:
Conditions in all cases: treatment time: 24 h
HepG2-ACTB-RAB5A = test: lowest phenotypically active concentration; higher = less potent
Method in brief: (§1)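 Each of fifteen gene-edited A549, HepG2 and WPMY1 reporter lines, marked with BFP for segmentation and GFP and RFP/FusionRed, was treated in four wells at 0.3, 1, 3 or 9 µM for 24 h prior to live imaging. Normalisation of per-well live-cell features used solvent control wells. Deviation needed ≥3 of 4 wells beyond the 95th percentile of control Euclidean distances, and reproducibility needed a median replicate Pearson correlation above the 95th percentile of non-replicates. Both were required for phenotypic activity.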

HepG2-TP53BP1-CLTA = test: as above
Method in brief: as §1

HepG2-TUBA1B-RELA = test: as above
Method in brief: as §1

WPMY1-ACTB-RAB5A [1] = test: as above
Method in brief: as §1

WPMY1-CANX-COX4 = test: as above
Method in brief: as §1

WPMY1-GM130-SQSTM1 = test: as above
Method in brief: as §1

WPMY1-TP53BP1-CLTA = test: as above
Method in brief: as §1

WPMY1-TUBA1B-RELA = test: as above
Method in brief: as §1

WPMY1-ACTB-RAB5A [2] = test: phenotypically active (imaging signature differs from DMSO and reproducible) at any of 0.3-9 uM (binary (1 = active, 0 = inactive)); higher = active
Method in brief: as §1

HepG2-CANX-COX4 = test: lowest phenotypically active concentration; higher = less potent
Method in brief: as §1

Row | SMILES | lowest phenotypically active concentration (HepG2-ACTB-RAB5A) | lowest phenotypically active concentration (HepG2-TP53BP1-CLTA) | lowest phenotypically active concentration (HepG2-TUBA1B-RELA) | lowest phenotypically active concentration (WPMY1-ACTB-RAB5A [1]) | lowest phenotypically active concentration (WPMY1-CANX-COX4) | lowest phenotypically active concentration (WPMY1-GM130-SQSTM1) | lowest phenotypically active concentration (WPMY1-TP53BP1-CLTA) | lowest phenotypically active concentration (WPMY1-TUBA1B-RELA) | phenotypically active (WPMY1-ACTB-RAB5A [2]) | lowest phenotypically active concentration (HepG2-CANX-COX4)
1 | CN1CCCC(n2nc(Cc3ccc(Cl)cc3)c3ccccc3c2=O)CC1 (stereo not drawn) [azelastine] | 9 µM | 9 µM | 9 µM | 9 µM | 9 µM | 9 µM | 9 µM | 9 µM | 1 (active) | 
2 | COc1cc2c(N3CCN(C(=O)Nc4ccc(OC(C)C)cc4)CC3)ncnc2cc1OCCCN1CCCCC1 [tandutinib] | 9 µM | 9 µM | 3 µM | 9 µM | 9 µM | 9 µM |  | 9 µM | 1 (active) | 9 µM
3 | CC(C)CNc1nc(-c2cccc3ncccc23)cn2c(-c3ccc(C(=O)NC4CC4)cc3)cnc12 | 1 µM | 1 µM | 1 µM | 1 µM |  | 1 µM | 1 µM |  | 1 (active) | 1 µM
4 | CN1CCN([C@H]2CC[C@H](n3cc(-c4ccc(Oc5ccccc5)cc4)c4c(N)ncnc43)CC2)CC1 | ≤ 0.3 µM | 1 µM | ≤ 0.3 µM | ≤ 0.3 µM |  | ≤ 0.3 µM | 1 µM | ≤ 0.3 µM | 1 (active) | 1 µM
5 | COc1cc2c(cc1O)CC[C@@H]1[C@@H]2CC[C@]2(C)[C@@H](O)CC[C@@H]12 [2-methoxyestradiol] | 3 µM | 3 µM | 3 µM | 1 µM | 1 µM |  | 1 µM | 1 µM | 1 (active) | 1 µM
6 | Cc1cc2c(F)c(Oc3ncnn4cc(OC[C@@H](C)O)c(C)c34)ccc2[nH]1 [brivanib] | 9 µM | 9 µM | 9 µM | 3 µM | 9 µM |  | 3 µM | 9 µM | 1 (active) | 9 µM
7 | CCCCc1oc2ccccc2c1C(=O)c1cc(I)c(OCCN(CC)CC)c(I)c1 [amiodarone] | 9 µM | 9 µM | 3 µM | 9 µM | 9 µM | 9 µM | 9 µM | 9 µM | 1 (active) | 9 µM
8 | N#CC[C@@H](C1CCCC1)n1cc(-c2ncnc3[nH]ccc23)cn1 [ruxolitinib-(S)] |  | 9 µM | 9 µM | 9 µM | 9 µM |  |  | 3 µM | 1 (active) | 9 µM
9 | CC(=O)NC1=NN(C(C)=O)C(C)(c2ccccc2)S1 (stereo not drawn) | 9 µM | 3 µM | 3 µM | 3 µM | 9 µM | 3 µM | 3 µM | 3 µM | 1 (active) | 3 µM
10 | O=C1c2ccccc2-c2nc3nonc3nc21 | 3 µM | 3 µM | 3 µM | 3 µM | 9 µM |  |  | 3 µM | 1 (active) | ≤ 0.3 µM
11 | COc1cc(O)cc(O)c1C(=O)/C=C/c1ccccc1 [Cardamonin] | 9 µM |  | 9 µM | 9 µM | 9 µM | 9 µM | 9 µM | 9 µM | 1 (active) | 9 µM
12 | COc1cc2nc(N3CCN(C(=O)C4COc5ccccc5O4)CC3)nc(N)c2cc1OC (stereo not drawn) [doxazosin] | 9 µM | 9 µM | 9 µM | 9 µM | 9 µM | ≤ 0.3 µM | 9 µM |  | 1 (active) | 
13 | CN1CCN(C(=O)CN[C@H]2C[C@@H]2c2ccc(OCc3ccccc3)cc2)CC1 [RN 1 dihydrochloride] | 9 µM | 9 µM | 3 µM | 9 µM | 9 µM | 9 µM | 9 µM | 9 µM | 1 (active) | 
14 | CNC(=O)c1cc(Oc2ccc(NC(=O)Nc3ccc(Cl)c(C(F)(F)F)c3)cc2)ccn1 [sorafenib] | 9 µM | 9 µM | 3 µM | ≤ 0.3 µM | 3 µM | 1 µM |  | 9 µM | 1 (active) | 3 µM
